Only some compounds are listed: those with a hit (about 21% of all), similar ones and a draw of the others.
HCV inhibitor – HCV inhibition; Huh7.5.1 HCVcc-Cre infection, luciferase reporter, 44 h; Potency, µM (highest dose often 41.8 µM), inactives show top-dose activity change, negative = inhibition, usual class: inhibitors; actives 3.4% (n = 340,000); also: potency is read from the fitted curve at half-maximal effect; % is scaled to controls: 0 for no effect and ±100 for the full control effect
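Whole-lifecycle infectious HCVcc-Cre system; cells 1,000/well, compound then virus (~0.5 moi) added 4 h after plating, 44 h culture. Luciferase read 15 sec following 15 min substrate incubation, room temp.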
Shiga inhibitor – inhibitors of Shiga toxin in Vero cells; Vero cells, Shiga toxin protein synthesis inhibition reporter; inhibition, % at 38.7 µM; actives 9.2% (n = 290,000); AID 2315; in the data active = inhibition mostly above about 28%, no sharp cut-off; inactive = mostly below about 43%; also: 0% is about no effect
CHX counter – counter-screen for Shiga toxin inhibitors: cycloheximide protein synthesis inhibition | cell reporter, cycloheximide protein synthesis inhibition counterscreen | actives 12% (n = 300,000) | max response, %; in the data active = max response mostly above about 13%, no sharp cut-off; inactive = mostly below about 14%; also: read at 38.3 µM for the half of the compounds with a filed dose; 0% is about no effect
Pf growth 48h – P. falciparum growth inhibition at 48 hours (one generation); P. falciparum luciferase growth in erythrocytes, 48 h; Potency, µM (highest dose often 28.7 µM), for inactives: at the top dose activity change, negative = inhibition, usual class: inhibitors; actives 5.9% (n = 310,000); AID 504832; also: potency is read from the fitted curve at half-maximal effect; % is scaled to controls: 0 for no effect and ±100 for the full control effect
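Cell-based growth assay: transgenic P. falciparum expressing firefly luciferase, cultured in red cells within RPMI 1640 containing 0.5% w/v Albumax, 24 mM bicarbonate and gentamycin. A drop in luciferase activity indicates inhibition.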
HCMV inh – blocks human cytomegalovirus replication | AID 1259415 | activity change, negative = inhibition, % at 57.5 µM | actives 4.5% (n = 410,000) | HFF cells, HCMV-luciferase reporter, 72 h; stronger effect = lower value; in the data active = activity change below about -60%; inconclusive = no clear call, values can overlap the other calls; inactive = above about -39%; also: % is scaled to controls: 0 for no effect and ±100 for the full control effect
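Cell-based, HFFs, 1000 cells/well, 16 h 37C; cpds in DMSO + HCMV-luc, MOI 1 PFU/cell; 72 h 37C; OneGlo luminescence after 5 min RT; norm. to buffer vs Salinomycin 10uM.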
Pf growth 96h – P. falciparum growth inhibition at 96 hour, primary screen for plastid delayed-death inhibitors; P. falciparum luciferase reporter growth, 96 h; Potency, µM (titrated, usually from 28.7 µM), inactives show at the top dose activity change, negative = inhibition, most hits filed as inhibitors; actives 6.9% (n = 320,000); also: potency is read from the fitted curve at half-maximal effect; % is scaled to controls: 0 for no effect and ±100 for the full control effect
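Plates of compound plus infected erythrocytes (2% hematocrit, 0.05% parasitemia final) incubate 96 hours, 37 C, 5% CO2. Detection reagent added; reduced luminescence from the parasites' luciferase reporter flags inhibition.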
* = called active by the depositor; ? = inconclusive; · = no result given; ! = not active in a repeat; [ ] = dose if it differs, or a comment. Unless noted, calls follow the shape of the dose curve; as a rule, active = well fitted inhibition curve with a large enough effect; inconclusive = small, poorly fitted or top-dose-only effect, or another doubt; inactive = no such curve, though single readings can be large or run the other way.

SMILES | HCV inhibitor | Shiga inhibitor | CHX counter | Pf growth 48h | HCMV inh | Pf growth 96h
COC(=O)c1ccc[n+](CCc2c[nH]c3ccccc23)c1 | 1% | · | · | · | -10 | ·
COc1cc(CNCCNC(=O)c2nonc2N)ccc1OCc1ccc(Cl)nc1 | -28% | 3 | 4 | ? | ? | ?
COc1ccccc1CN(C)CC(=O)Nc1ccccc1-c1ccccc1 | ? | 2 | 15* | ? | -21 | ?
O=[N+]([O-])c1ccc(OCc2cnc(Cl)s2)c([N+](=O)[O-])c1 | -20% | 38 | 20* | ? | -13 | 0%
CCC(C)(C)NC(=O)C(c1ccccc1Cl)N(Cc1cccnc1)C(=O)CCC(=O)Nc1cc(C)on1 (configuration not stated) | 29% | -4 | -3 | -28% | 5 | 6%
CC1CCCCC1NC(=O)CCS(=O)(=O)c1ccc(Cl)cc1 (configuration not stated) | 6% | · | · | · | 25 | ·
CSc1ccc(C2C(C#N)=C(N)N(c3ccccc3)C3=C2C(=O)CCC3)cc1 (configuration not stated) | -4% | -6 | 17 | 13µM* | -22 | 0%
COCCCn1cnc2oc3nc4ccccc4nc3c2c1=O | -3% | 98* | 37* | 113% | 70 | 79%
N=c1c2c(n(Cc3ccc(Cl)cc3Cl)c3c1CCC3)CCCC2 | 10µM* | -3 | -2 | 0.19µM* | · | ·
COc1ccc(-c2nc3ccccc3s2)cc1NC(C)=O | -28% | 100* | 35* | 85% | 136 | 0%
CC1CCCCN1Cc1c(O)ccc2c(=O)c(-c3ccc(Cl)cc3)coc12 (configuration not stated) | ? | 49 | 30* | 10µM* | 15 | 45%
COc1ccc2c(c1)c1c(c(=O)n(-c3ccc(OC)c(OC)c3)c(=O)n1Cc1ccccc1C)n2C | · | -5 | -3 | · | 20 | ·
O=[N+]([O-])c1ccc(Sc2nccn2Cc2ccccc2)cc1 | 1% | -5 | -4 | 32% | -77* | 0%
COc1cc(/C=C2\SC(N)=NC2=O)ccc1OCC(=O)Nc1ccccc1C | 1% | · | · | 5.9µM* | 0 | 5.2µM*
CCCSc1nc2sc3c(c2c(=O)[nH]1)CCN(Cc1ccccc1)C3 | 9% | 18 | 12 | ? | · | 4.1µM*
CCOc1ccc(NC(=O)CN(C)C(=O)C2CCN(c3ncnc4sc(C)c(C)c34)CC2)cc1OCC | · | -16 | -3 | ? | -68* | ?
CC(C)(C)C1CCc2onc(C(=O)NCc3ccc(F)cc3)c2C1 (configuration not stated) | 7% | 4 | -3 | 18% | -21 | 0%
COc1ccc(C(=O)N2CCCC2=O)cc1 | 11%[8.37 µM] | 23 | -4 | 19% | ? | 13µM*!
Cc1cccc(NC(=O)CNC(=O)c2ccc(-n3cncn3)c([N+](=O)[O-])c2)c1C | 1% | · | · | 10% | 3 | 2%
CC(C)(C)C(=O)Nc1nc2ccc(S(C)(=O)=O)cc2s1 | 0% | 78* | 36* | 56% | 35 | 117%
FC(F)Sc1ccc(-n2cc(-c3ccccc3)[n+]3c2CCC3)cc1 | ? | 15 | -1 | 1.2µM* | -40 | 0.66µM*
CCc1nnc(SCc2ccc(F)cc2Cl)c2cc3sc(C)cc3n12 | · | · | · | · | -5 | ·
CCOCCCNC(=O)c1cnc2sc(N3CCCCCC3)nn2c1=O | · | · | · | · | -14 | ·
Cc1ccc([C@@H]2CC=C(C(=O)O)[C@H](c3ccccc3F)N2S(=O)(=O)c2ccccc2C)cc1 | 12% | · | · | · | 147 | ·
Cc1onc(-c2ccccc2Cl)c1C(=O)NCCn1c(C)cc2ccccc21 | -15% | -6 | 1 | 13µM* | · | 10µM*
SMILES | HCV inhibitor | Shiga inhibitor | CHX counter | Pf growth 48h | HCMV inh | Pf growth 96h
COc1ccccc1/C=C/C=N/N1CCN(Cc2ccccc2)CC1 | 26% | -6 | 13* | 7% | -14 | 5%
CCCCC(CC)CNC(=O)CCS(=O)(=O)c1cccc2nsnc12 (configuration not stated) | -9% | -24 | -1 | 4% | -12 | -5%
COc1ccccc1OCc1ccc(C(=O)Nc2cc(OC)c(OC)c(OC)c2)o1 | ? | -5 | -4 | -11% | 4 | 352%
CCOc1ccc(-c2n[nH]c(C(=O)NN)c2C)cc1 | ? | 95* | 32* | 92% | 11 | 41%
CCN(CC)c1ccc(/C=N/NC(=O)Cc2cccs2)c(O)c1 | ? | 78* | 32* | ? | -100* | ?
Cc1ccc(C(=O)Nc2ccc3c(c2)CCC3)cc1 | -26% | 5 | 24 | 98% | -74* | ?
COc1ccc(-c2cc(C(=O)Nc3c(Cl)cc(Cl)cc3Cl)c3ccccc3n2)cc1OC | -22% | -10 | -2 | 13µM* | -14 | ?
COc1cccc(C(=O)Nn2c(-c3cccs3)nc3ccccc3c2=O)c1OC | 1% | 5 | 1 | -3% | -6 | 19%
COc1cc(NC(=O)c2cccc(Cl)c2)c(OC)cc1NC(=O)CN1CCOCC1 | ? | -15 | -11 | ? | -72* | ·
Cc1ccc(C(=O)OCC(=O)N(CCc2ccccc2)Cc2ccccc2)cc1S(=O)(=O)N1CCOCC1 | -23% | · | · | ? | 14 | ?
COCCNC(=S)N(Cc1cc2cc(C)ccc2n2nnnc12)C1CCCC1 | -1% | -8 | -1 | -29% | -35 | -13%
CCOC(=O)N1CCN(S(=O)(=O)c2ccc(C(=O)N(CCN(CC)CC)c3nc4ccc(C)cc4s3)cc2)CC1 | ? | 19 | 23* | -19% | -8 | -10%
CC[C@H](C)[C@H](NC(=O)OCc1ccccc1)C(=O)OCC(=O)N1CCN(c2ccc(F)cc2)CC1 | ? | · | · | · | 22 | ·
CCC1CCc2c([nH]c3ccccc3c2=O)O1 (configuration not stated) | 0% | 12 | -2 | ? | 68 | 2.3µM*
CCc1ccc(C(=O)CSc2nc(C)cc(=O)[nH]2)cc1 | -1% | 49* | 32* | 7% | -20 | -20%
Cc1cc2ccccc2n1CCNC(=O)c1ccccc1 | 16% | 24 | 15* | 29% | ? | 11%
CCS(=O)(=O)N1CCC(C(=O)NCCc2ccc(C)cc2)CC1 | 6% | 13 | -4 | 4% | 64 | ?
N#CC1=C(SCC(=O)c2ccccc2)NC2=C(C(=O)CCC2)C1c1ccco1 (configuration not stated) | 11µM* | 72* | 66* | ? | 106 | 82%
CNC(=S)NNC(=O)COc1ccccc1C | -3% | -2 | 1 | -12% | ? | 7%
Cc1cc(C2CCCCC2)n(O)c(=O)c1 | ? | · | · | 0.74µM* | -78* | 0.47µM*
Cc1cc(NC(=O)Cc2cccs2)no1 | -7% | -11 | 1 | 5% | 52 | ?
CC1=C(C(=O)Nc2ccc(Cl)cc2)C(c2cccs2)n2nc(SCc3cccc(Cl)c3)nc2N1 (configuration not stated) | · | · | · | · | 1 | ·
